The values that follow come from PubChem BioAssay.

In assay [1] the test system is Wnt5a (protein binding on small-molecule microarray). Put plainly: small molecules binding Wnt5a protein – biophysical, small-molecule microarray, 635/667 nm fluorescence, primary screen (AID 1142).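 Further: fluorescence read at 667 nm with signal to noise per printed feature.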 To be noted: 635 nm fluorescence, higher = more signal.
Assay [2] is described as follows: ATP-based viability of Huh7 replicon cells – cell-based, CellTiter-Glo luminescence, basal, 48 h, cytotoxicity control for HCV replication inhibitor project, primary screen (AID 1143).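 Further: Huh7 hepatoma cells carrying a hepatitis C replication reporter with no stimulus; test concentration not given here.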 To be noted: higher = more signal, called active from +8 up or from −8 down. In general terms: A replicon is a self-replicating genome or part of one, used to study replication in cells.

A short description of assay [3]: Pseudomonas biofilm growth suppression – PAO1 strain, BacTiter-Glo luminescence, LB-PBS, primary screen (AID 1144). The note with it: P. aeruginosa PAO1 biofilm, 12 h, higher = more signal.
The nature of assay [4]: basal CRE-LacZ reporter activity in PC12 – cell-based, unstimulated, primary screen (AID 1145). To be noted: no forskolin, luminescence, 4.5 h, higher = more signal, called active from +8 up or from −8 down.
Assay [5] can be described thus: forskolin-driven CRE-LacZ activity in PC12 – cell-based, CRE-LacZ reporter, forskolin-stimulated, primary screen (AID 1146).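 Further: PC12 cells with 6xCRE LacZ reporter stimulated by forskolin 10 µM; beta-galactosidase reporter signal reflecting CREB driven transcription.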 To be noted: luminescence, 4.5 h, higher = more signal, called active from +8 up or from −8 down.
The target of assay [6] is Streptavidin (Streptomyces avidinii) (UniProt P22629). Put plainly: compounds binding control protein streptavidin – biophysical, small-molecule microarray, 635/667 nm fluorescence, artefact control for SMM compound annotation, primary screen (AID 1147).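 Further: signal reflects streptavidin binding to arrayed compounds as a control protein.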 The note with it: higher = more signal.
Assay [7] is described as follows: probe aInhba binding on compound microarray – biochemical, small-molecule microarray, 635/667 nm fluorescence, primary screen (AID 1148).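 Further: score merges 667nm spot fluorescence with signal-to-noise for antibody binding to printed compounds.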 To be noted: higher = more signal.
In assay [8] the target is Torsin-1A (Homo sapiens) (UniProt O14656). Description: TOR1A wild-type binding on microarray – cell lysate, small-molecule microarray, lysate, 635/667 nm, primary screen (AID 1149). To be noted: COS7 hTOR1A-WT lysate, 635 nm fluorescence, higher = more signal.
Assay [9] shares this target. Description: torsin A mutant lysate binding on microarrays – cell lysate, small-molecule microarray, COS7 lysate, 635/667 nm fluorescence, primary screen (AID 1150).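 Further: score pools 667 nm emission and signal to noise measuring lysate protein binding.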 To be noted: COS7 hTOR1A mutant lysate, 635 nm fluorescence, higher = more signal.
The test system of assay [10] is Sonic hedgehog protein (Shh). Put plainly: Sonic hedgehog microarray binding compounds – biochemical, small-molecule microarray, 635/667 nm fluorescence, primary screen (AID 1151).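 Further: Shh protein binding to compounds spotted on small-molecule microarray slides; score combines spot fluorescence intensity with signal-to-noise across triplicate slides.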 To be noted: 635 nm fluorescence, higher = more signal.
Assay [11] can be described thus: optical density shifts of acrAB sulA E. coli – strain DRC41, OD650, 48 h, E. coli filamentation inducer project, primary screen (AID 1152).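 Further: E. coli MC1000 strain DRC41 lacking acrAB efflux pump and sulA.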 The note with it: higher = more signal, called active from +8 up or from −8 down.
Assay [12] is described as follows: probe aLefty1 binding on compound microarray – biochemical, small-molecule microarray, 635/667 nm fluorescence, primary screen (AID 1153).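 Further: score merges spot fluorescence with signal-to-noise ratio from the scanned slide images.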 The note with it: higher = more signal.
The nature of assay [13]: plasmodial surface anion channel blockers, osmotic lysis – cell-based, P. falciparum Indochina, OD700, 1 h, primary screen (AID 1154). To be noted: P. falciparum Indochina infected RBC osmotic lysis, higher = more signal, called active from +8 up or from −8 down.
Assay [14] can be described thus: plasmodial surface anion channel blockers, osmotic lysis – cell-based, P. falciparum Indochina, OD700, 2 h, primary screen (AID 1155).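 Further: lysis reports solute entry through the parasite surface anion channel PSAC.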 To be noted: P. falciparum Indochina infected erythrocytes, higher = more signal, called active from +8 up or from −8 down.
The nature of assay [15]: changes in parasitized red cell lysis, either direction – P. falciparum Indochina, OD700, 3 h, PSAC antagonist project, primary screen (AID 1156). The note with it: P. falciparum-infected erythrocytes, osmotic lysis, higher = more signal, called active from +8 up or from −8 down.
Assay [16] can be described thus: plasmodial surface anion channel blockers, osmotic lysis – cell-based, P. falciparum Indochina, OD700, 18 h, primary screen (AID 1157). The note with it: P. falciparum Indochina infected erythrocytes, osmotic lysis OD700, 18 h; higher = more signal, called active from +8 up or from −8 down.
Assay [17] is described as follows: S6 kinase pathway phospho-S6 level changes – cell-based, A549, cytoblot, luminescence, serum-stimulated, primary screen (AID 1158).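 Further: serum-stimulated A549 lung adenocarcinoma cells; signal is phosphorylated S6 detected by cytoblot immunostaining with HRP secondary.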 The note with it: 5 h, higher = more signal.
Assay [18] has as its target NADPH oxidase 2 (Homo sapiens) (UniProt P04839). Description: compounds shifting NOX2 Amplex Red fluorescence – cell-based, HEK293-NOX2, PMA-stimulated, NOX inhibitor project, primary screen (AID 1159). Further: test concentration not given here. To be noted: 45 min, higher = more signal, called active from +8 up or from −8 down.
In assay [19] the target is NADPH oxidase 4 (Homo sapiens) (UniProt Q9NPH5). Description: compounds shifting NOX4 Amplex Red fluorescence – cell-based, HEK293-NOX4, tetracycline-induced, NOX inhibitor project, primary screen (AID 1160). To be noted: HEK293-NOX4, Amplex Red H2O2 fluorescence, 45 min; higher = more signal, called active from +8 up or from −8 down.
The target of assay [20] is NADPH oxidase 5 (Homo sapiens) (UniProt Q96PH1). Description: compounds shifting NOX5 Amplex Red fluorescence – cell-based, HEK293-NOX5, NOX inhibitor project, primary screen (AID 1161). To be noted: HEK293-NOX5, ionomycin, 45 min, higher = more signal.

Calls of active or inactive are those of the source. Unless noted, how the calls were made is not given here.

Chain of NADPH oxidase 2 (Homo sapiens) (P04839 whole entry, looked up): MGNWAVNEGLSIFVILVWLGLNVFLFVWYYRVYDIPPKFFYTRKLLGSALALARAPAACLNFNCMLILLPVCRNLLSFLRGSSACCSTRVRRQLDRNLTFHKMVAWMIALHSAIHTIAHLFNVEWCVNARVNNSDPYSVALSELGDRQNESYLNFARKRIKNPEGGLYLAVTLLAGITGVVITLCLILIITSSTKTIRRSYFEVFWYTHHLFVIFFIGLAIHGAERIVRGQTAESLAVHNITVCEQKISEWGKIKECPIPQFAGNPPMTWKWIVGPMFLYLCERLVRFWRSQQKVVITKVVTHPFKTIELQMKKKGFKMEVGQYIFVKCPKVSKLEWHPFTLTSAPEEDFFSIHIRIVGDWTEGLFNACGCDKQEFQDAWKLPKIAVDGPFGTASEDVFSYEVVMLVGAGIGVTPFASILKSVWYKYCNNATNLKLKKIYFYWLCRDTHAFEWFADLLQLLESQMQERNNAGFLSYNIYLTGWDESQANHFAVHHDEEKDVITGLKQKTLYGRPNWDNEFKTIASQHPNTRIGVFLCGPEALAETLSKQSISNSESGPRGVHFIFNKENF
Chain of Streptavidin (Streptomyces avidinii) (P22629 whole entry, looked up): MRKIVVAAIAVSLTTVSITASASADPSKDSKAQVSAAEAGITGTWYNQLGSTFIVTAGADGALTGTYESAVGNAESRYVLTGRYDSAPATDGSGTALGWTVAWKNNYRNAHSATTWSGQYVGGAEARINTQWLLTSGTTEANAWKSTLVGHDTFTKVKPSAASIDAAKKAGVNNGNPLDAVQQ
Chain of NADPH oxidase 5 (Homo sapiens) (Q96PH1 whole entry, looked up): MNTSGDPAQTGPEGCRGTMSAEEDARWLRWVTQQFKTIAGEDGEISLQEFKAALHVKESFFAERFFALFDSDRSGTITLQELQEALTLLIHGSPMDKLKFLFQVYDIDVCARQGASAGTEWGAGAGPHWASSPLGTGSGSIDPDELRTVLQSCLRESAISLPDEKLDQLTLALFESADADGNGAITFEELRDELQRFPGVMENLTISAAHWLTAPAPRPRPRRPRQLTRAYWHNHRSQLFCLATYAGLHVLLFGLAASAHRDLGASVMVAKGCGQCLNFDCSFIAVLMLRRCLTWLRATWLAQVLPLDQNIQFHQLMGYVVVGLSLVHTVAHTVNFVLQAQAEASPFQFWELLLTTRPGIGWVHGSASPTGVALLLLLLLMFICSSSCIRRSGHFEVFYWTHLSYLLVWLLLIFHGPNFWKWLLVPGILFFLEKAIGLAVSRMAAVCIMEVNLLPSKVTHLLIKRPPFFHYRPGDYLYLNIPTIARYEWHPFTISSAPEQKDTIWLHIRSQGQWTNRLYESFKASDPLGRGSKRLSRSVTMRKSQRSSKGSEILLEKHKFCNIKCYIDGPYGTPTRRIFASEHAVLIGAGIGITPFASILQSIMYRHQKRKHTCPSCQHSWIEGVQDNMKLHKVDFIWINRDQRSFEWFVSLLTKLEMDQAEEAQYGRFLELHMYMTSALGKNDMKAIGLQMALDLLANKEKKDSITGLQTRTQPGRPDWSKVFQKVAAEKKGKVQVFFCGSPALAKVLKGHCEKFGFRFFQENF
Chain of NADPH oxidase 4 (Homo sapiens) (Q9NPH5 whole entry, looked up): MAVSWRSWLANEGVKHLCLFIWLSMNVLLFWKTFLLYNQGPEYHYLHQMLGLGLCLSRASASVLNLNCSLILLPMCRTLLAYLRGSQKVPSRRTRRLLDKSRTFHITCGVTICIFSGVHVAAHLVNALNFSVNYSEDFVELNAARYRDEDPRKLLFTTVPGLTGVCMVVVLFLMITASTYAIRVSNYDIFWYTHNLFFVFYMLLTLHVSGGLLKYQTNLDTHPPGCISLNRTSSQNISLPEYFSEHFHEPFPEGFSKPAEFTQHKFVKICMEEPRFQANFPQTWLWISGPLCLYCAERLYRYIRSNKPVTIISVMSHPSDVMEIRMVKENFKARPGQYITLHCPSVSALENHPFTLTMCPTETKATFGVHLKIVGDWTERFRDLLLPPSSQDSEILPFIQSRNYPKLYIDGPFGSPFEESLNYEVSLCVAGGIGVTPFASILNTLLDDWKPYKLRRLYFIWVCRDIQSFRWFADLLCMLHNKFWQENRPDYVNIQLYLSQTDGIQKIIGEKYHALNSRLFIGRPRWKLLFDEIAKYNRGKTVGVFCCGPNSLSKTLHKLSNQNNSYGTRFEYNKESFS
Chain of Torsin-1A (Homo sapiens) (O14656 whole entry, looked up): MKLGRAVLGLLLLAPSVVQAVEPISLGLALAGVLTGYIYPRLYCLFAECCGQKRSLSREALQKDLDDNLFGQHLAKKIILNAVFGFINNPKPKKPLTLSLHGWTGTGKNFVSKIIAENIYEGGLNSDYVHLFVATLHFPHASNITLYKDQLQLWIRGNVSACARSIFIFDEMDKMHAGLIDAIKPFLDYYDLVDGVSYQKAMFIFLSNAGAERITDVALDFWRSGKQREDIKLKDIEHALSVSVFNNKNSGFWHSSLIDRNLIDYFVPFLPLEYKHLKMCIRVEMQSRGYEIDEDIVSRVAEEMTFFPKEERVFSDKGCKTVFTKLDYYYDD

`COC(=O)c1c(CC[C@@H](CO)NC(=O)NCCn2cc(C3(O)CCCC3)nn2)oc(C(C)=O)c1C(=O)OC`: the composite z-score in [1] is -0.344; in assay [6], 0.102; in [7], -0.203; in assay [8], -0.0395; in [9], 0.105; in [10] it was -0.303. Also, the composite z-score in assay [12] is -0.403. Also, the z-score in assay [2] was -0.177 (inactive); in assay [3], 0.699 (inactive); in assay [4] it was 0.978 (inactive); in assay [5], -0.194 (inactive); in assay [11] it was -1.2 (inactive); in assay [13] it was 2.06 (inactive). The z-score in assay [14] is 0.474 (inactive); in assay [15], 1.29 (inactive); in assay [16], 0.533 (inactive); in [17], -0.359; in assay [18] it was -0.278 (inactive); in assay [19], 0.233 (inactive). For the same molecule, in [20], the z-score was -0.666.

Regarding `COC(=O)[C@@]1(Cc2ccc(OC)cc2)[C@H]2c3cc(C(=O)N(C)C)n(Cc4ccc(S(C)(=O)=O)cc4)c3C[C@H]2CN1C(=O)c1ccccc1`, the composite z-score in assay [1] is -0.0427; in [6] it was 1.24; in [7] it was 0.431; in [8], 2.24; in assay [9] it was 1.29; in assay [10], -0.599. Also, the composite z-score in assay [12] is 1.06. Also, the z-score in assay [2] was -2.9 (inactive); in assay [3] it was -1.05 (inactive); in [4] it was -1.14 (inactive); in assay [5], -1.33 (inactive); in assay [11], -0.752 (inactive); in assay [13], 1.85 (inactive). For the same molecule, the z-score is 0.451 (inactive) in assay [14]; 0.954 (inactive) in [15]; -0.336 (inactive) in assay [16]; 4.44 in assay [17]; 1.04 (inactive) in assay [18]; 1.74 (inactive) in [19]. Further, the z-score in [20] was -3.36.

Take `C=C[C@H](CO)NS(=O)(=O)c1ccc(Br)cc1`: the composite z-score in [1] was -0.269; in [6] it was 0.257; in assay [7] it was -0.159; in assay [8] it was 0.0757; in [9] it was -0.0632; in assay [10], 0.156. Besides, in assay [12], the composite z-score is -0.24. Moreover, the z-score in assay [2] was 0.116 (inactive); in [3] it was 0.564 (inactive); in assay [4] it was 0.643 (inactive); in assay [5], 1.79 (inactive); in assay [11], 1.25 (inactive); in assay [13] it was -0.261 (inactive). For the same molecule, the z-score in [14] was -0.102 (inactive); in [15], -0.154 (inactive); in assay [16], 0.325 (inactive); in assay [17], 0.0242; in assay [18], 2.3 (inactive); in [19], 0.447 (inactive). For the same molecule, the z-score in assay [20] stood at 0.264.

Consider `CC[C@@H]1C=C(C(=O)O)[C@H](c2ccc(Br)cc2)N1S(=O)(=O)c1ccc(C)cc1`, for which the composite z-score is -0.13 in [1]; 0.791 in assay [6]; 0.222 in [7]; 0.297 in assay [8]; 0.233 in [9]; 0.248 in [10]. In addition, the composite z-score in [12] is -0.0989. Also, the z-score is -0.141 (inactive) in assay [2]; 0.598 (inactive) in [3]; 0.0798 (inactive) in assay [4]; 0.472 (inactive) in [5]; -0.467 (inactive) in assay [11]; 0.471 (inactive) in assay [13]. Moreover, the z-score was 1.06 (inactive) in assay [14]; -0.187 (inactive) in [15]; 0.658 (inactive) in assay [16]; -0.283 in assay [17]; 0.451 (inactive) in assay [18]; -0.117 (inactive) in [19]. For the same molecule, in assay [20], the z-score worked out at 0.379.

`COC(=O)[C@@]1(Cc2ccc(OC)cc2)[C@H]2c3cc(C(=O)N(C)C)n(CCc4ccccn4)c3C[C@H]2CN1C(=O)c1ccccc1`: the composite z-score in [1] is 1.19; in assay [6], 1.86; in [7] it was 1.17; in assay [8] it was -0.128; in assay [9], 1.04; in assay [10], -0.127. The same molecule registered a composite z-score in [12] of 1.64. The z-score is -2.18 (inactive) in [2]; 0.165 (inactive) in assay [3]; 1.92 (inactive) in assay [4]; 0.577 (inactive) in assay [5]; -1.83 (inactive) in assay [11]; 3.81 (inactive) in assay [13]. Further, the z-score was 1.77 (inactive) in assay [14]; 1.01 (inactive) in [15]; 1.58 (inactive) in assay [16]; -0.334 in [17]; 0.63 (inactive) in assay [18]; -0.925 (inactive) in assay [19]. Moreover, the z-score in [20] was -1.04.
